# PubChem BioAssay
# The source made the active and inactive calls.
# Columns and labels:
# [1] = tested on: Plasmodium falciparum Sir2 (PF13_0152, Sir2A); test: Plasmodium falciparum Sir2A binding compounds – biochemical, small-molecule microarray, 635 nm fluorescence, primary screen (AID 1098); details: fluorescence 635 nm, higher = more signal;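 note: score merges spot fluorescence intensity with its signal-to-noise ratio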
# [2] = probe aDKK1 binding to arrayed compounds – biochemical, biotinylated probe, 635/667 nm fluorescence, primary screen (AID 1099); details: small-molecule microarray, higher = more signal;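 note: score merges 667nm spot fluorescence with signal to noise across triplicate slides; reference of the scale not given here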
# [3] = probe aCHRDL2 binding to arrayed compounds – biochemical, biotinylated probe, 635/667 nm fluorescence, primary screen (AID 1100); details: small-molecule microarray, higher = more signal
# [4] = change in splice reporter luminescence, either direction, cell-based, HEK293, spliceosome inhibition project, primary screen (AID 1101); details: HEK293 splicing luciferase reporter, 24 h, higher = more signal, called active from +8 up or from −8 down;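 note: HEK293 cells carrying a splicing-competent luciferase reporter gene; test concentration not given here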
# [5] = target: Fibroblast growth factor 10 (Homo sapiens) (UniProt O15520); test: compounds binding fibroblast growth factor 10 – biochemical, small-molecule microarray, 635 nm fluorescence, primary screen (AID 1102); details: FGF10 binding, fluorescence 635 nm, higher = more signal
# [6] = tested on: glycogen synthase kinase-3 (GSK3A per assay name; protocol says GSK3B); test: compounds binding glycogen synthase kinase-3 – biochemical, small-molecule microarray, 635 nm fluorescence, GSK3A, primary screen (AID 1103); details: fluorescence 635 nm, higher = more signal; note: the record names both GSK3A and GSK3B
# [7] = target: Epidermal growth factor receptor (Homo sapiens) (UniProt P00533); test: compounds binding epidermal growth factor receptor – biochemical, small-molecule microarray, 635 nm fluorescence, primary screen (AID 1104); details: EGFR binding, higher = more signal;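 note: score merges 667 nm emission intensity with spot signal to noise over triplicate slides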
# [8] = target: Follistatin-related protein 3 (Homo sapiens) (UniProt O95633); test: compounds binding follistatin-related protein 3 – biochemical, small-molecule microarray, 635 nm fluorescence, primary screen (AID 1105); details: FSTL3 binding, higher = more signal;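 note: score merges emission near 667 nm and signal to noise per printed spot across three slides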
# [9] = target: Dickkopf-related protein 1 (Homo sapiens) (UniProt O94907); test: small molecules binding DKK1 protein – biochemical, small-molecule microarray, 635 nm fluorescence scan, primary screen (AID 1106); details: higher = more signal;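 note: score merges emission near 667 nm with signal to noise over three replicate slides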
# [10] = tested on: Inhibin beta A chain (activin A); test: small molecules binding activin A – biochemical, small-molecule microarray, 635 nm fluorescence scan, primary screen (AID 1107); details: INHBA, higher = more signal;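 note: mouse activin A protein probed at 4.33 µg/mL on printed slides; score merges bound-protein fluorescence near 667 nm with spot signal-to-noise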
# Chain of Dickkopf-related protein 1 (Homo sapiens) (O94907 whole entry, looked up): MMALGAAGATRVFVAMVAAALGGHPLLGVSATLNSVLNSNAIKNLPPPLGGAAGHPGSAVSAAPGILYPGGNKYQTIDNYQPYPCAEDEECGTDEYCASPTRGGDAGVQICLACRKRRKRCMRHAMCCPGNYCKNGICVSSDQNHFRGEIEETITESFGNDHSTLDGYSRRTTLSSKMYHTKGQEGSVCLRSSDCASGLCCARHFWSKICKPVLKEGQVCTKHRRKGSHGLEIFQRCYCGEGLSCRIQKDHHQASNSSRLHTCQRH
# Chain of Follistatin-related protein 3 (Homo sapiens) (O95633 whole entry, looked up): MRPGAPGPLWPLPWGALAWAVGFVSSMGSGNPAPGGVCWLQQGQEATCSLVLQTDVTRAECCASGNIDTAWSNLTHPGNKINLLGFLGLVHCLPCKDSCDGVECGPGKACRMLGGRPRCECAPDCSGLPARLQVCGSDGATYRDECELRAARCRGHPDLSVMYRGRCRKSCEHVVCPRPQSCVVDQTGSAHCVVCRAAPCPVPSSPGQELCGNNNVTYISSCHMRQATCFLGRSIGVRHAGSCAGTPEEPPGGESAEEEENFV
# Chain of Epidermal growth factor receptor (Homo sapiens) (P00533 whole entry, looked up): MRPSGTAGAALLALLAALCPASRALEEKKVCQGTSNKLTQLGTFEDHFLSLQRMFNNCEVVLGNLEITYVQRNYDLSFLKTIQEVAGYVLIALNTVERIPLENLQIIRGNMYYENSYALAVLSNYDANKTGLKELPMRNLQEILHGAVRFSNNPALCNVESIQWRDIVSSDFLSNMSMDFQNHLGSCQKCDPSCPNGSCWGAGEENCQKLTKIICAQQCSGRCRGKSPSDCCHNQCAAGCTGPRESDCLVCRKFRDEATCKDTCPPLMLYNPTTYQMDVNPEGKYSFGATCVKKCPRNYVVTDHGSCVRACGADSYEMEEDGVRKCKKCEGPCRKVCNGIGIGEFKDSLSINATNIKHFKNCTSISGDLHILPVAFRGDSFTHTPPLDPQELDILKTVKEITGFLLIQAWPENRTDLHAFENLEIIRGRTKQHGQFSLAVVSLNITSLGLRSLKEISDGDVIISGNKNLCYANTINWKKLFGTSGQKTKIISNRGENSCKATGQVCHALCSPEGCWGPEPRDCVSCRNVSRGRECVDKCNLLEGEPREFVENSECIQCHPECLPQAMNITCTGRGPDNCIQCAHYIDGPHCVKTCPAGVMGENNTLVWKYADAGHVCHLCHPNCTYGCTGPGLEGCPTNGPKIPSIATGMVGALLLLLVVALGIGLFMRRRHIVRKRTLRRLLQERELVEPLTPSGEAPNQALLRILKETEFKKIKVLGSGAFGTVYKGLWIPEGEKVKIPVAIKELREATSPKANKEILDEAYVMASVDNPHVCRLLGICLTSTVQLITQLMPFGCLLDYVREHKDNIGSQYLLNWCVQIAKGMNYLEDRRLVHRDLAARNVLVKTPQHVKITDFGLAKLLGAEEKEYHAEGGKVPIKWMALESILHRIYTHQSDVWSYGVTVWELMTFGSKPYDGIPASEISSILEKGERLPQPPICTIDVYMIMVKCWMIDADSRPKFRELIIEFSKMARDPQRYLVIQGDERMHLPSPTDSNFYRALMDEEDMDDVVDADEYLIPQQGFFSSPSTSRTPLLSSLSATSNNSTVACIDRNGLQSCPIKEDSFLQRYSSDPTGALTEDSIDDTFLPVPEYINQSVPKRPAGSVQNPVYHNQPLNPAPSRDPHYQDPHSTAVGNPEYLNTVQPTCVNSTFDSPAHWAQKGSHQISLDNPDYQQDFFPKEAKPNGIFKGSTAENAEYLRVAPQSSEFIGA
# Chain of Fibroblast growth factor 10 (Homo sapiens) (O15520 whole entry, looked up): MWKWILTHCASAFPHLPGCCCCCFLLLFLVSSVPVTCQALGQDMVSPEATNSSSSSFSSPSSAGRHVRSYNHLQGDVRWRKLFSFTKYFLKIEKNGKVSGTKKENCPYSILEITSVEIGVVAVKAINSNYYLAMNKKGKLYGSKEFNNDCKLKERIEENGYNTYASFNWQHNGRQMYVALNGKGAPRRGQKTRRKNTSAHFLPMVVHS
smiles,measurement,setting,value
CC(C)N1C(=O)C[C@@](C(=O)NC2CC2)(c2ccc([N+](=O)[O-])cc2)[C@H]1c1ccc(CO)cc1,composite z-score,[1],-0.66
same,composite z-score,[2],0.34
same,composite z-score,[3],0.993
same,z-score,[4],-1.34 (inactive)
same,composite z-score,[5],-0.576
same,composite z-score,[6],-0.3
same,composite z-score,[7],-1.18
same,composite z-score,[8],-1.1
same,composite z-score,[9],-0.674
same,composite z-score,[10],-1.48
COCC(=C=CC[C@H](O)c1ccccc1OCCO)C[C@H](O)c1ccccn1,composite z-score,[1],0.34
same,composite z-score,[2],-0.201
same,composite z-score,[3],-0.0336
same,z-score,[4],0.0209 (inactive)
same,composite z-score,[5],0.207
same,composite z-score,[6],-0.115
same,composite z-score,[7],-0.299
same,composite z-score,[8],-0.114
same,composite z-score,[9],-0.0344
same,composite z-score,[10],0.41
C=CCN1C(=O)[C@]2(CCS(=O)(=O)c3ccccc3)N=C(c3ccc(OCCCO)cc3)O[C@@H]2c2ccccc21,composite z-score,[1],1.38
same,composite z-score,[2],-0.317
same,composite z-score,[3],0.7
same,z-score,[4],-1.81 (inactive)
same,composite z-score,[5],0.732
same,composite z-score,[6],1.29
same,composite z-score,[7],0.387
same,composite z-score,[8],1.43
same,composite z-score,[9],0.466
same,composite z-score,[10],1.18
C=CC[C@]1(C(=O)N2CCOCC2)COC(c2ccc(OCCCO)cc2)=N1,composite z-score,[1],1.76
same,composite z-score,[2],-0.016
same,composite z-score,[3],0.431
same,z-score,[4],-0.612 (inactive)
same,composite z-score,[5],0.66
same,composite z-score,[6],0.438
same,composite z-score,[7],-0.238
same,composite z-score,[8],0.264
same,composite z-score,[9],0.188
same,composite z-score,[10],0.976
COC(=O)[C@@H]1N=C(c2ccc(OCCCO)cc2)O[C@@H]1C,composite z-score,[1],-0.0756
same,composite z-score,[2],0.017
same,composite z-score,[3],0.795
same,z-score,[4],0.04 (inactive)
same,composite z-score,[5],0.965
same,composite z-score,[6],0.16
same,composite z-score,[7],-0.55
same,composite z-score,[8],-0.0372
same,composite z-score,[9],0.0375
same,composite z-score,[10],-0.004
COC(=O)[C@@]1(Cc2ccc(OC)cc2)[C@H]2c3cc(C(=O)N4CCCC4)n(CCO)c3C[C@H]2CN1C(=O)c1ccccc1,composite z-score,[1],0.333
same,composite z-score,[2],0.798
same,composite z-score,[3],0.888
same,z-score,[4],-1.14 (inactive)
same,composite z-score,[5],0.717
same,composite z-score,[6],0.483
same,composite z-score,[7],0.0327
same,composite z-score,[8],0.155
same,composite z-score,[9],-0.418
same,composite z-score,[10],0.45
C=C[C@H]1C(C(=O)OCC)=CC[C@@H](c2ccccc2)N1S(=O)(=O)c1ccc(C)cc1,composite z-score,[1],1.05
same,composite z-score,[2],0.158
same,composite z-score,[3],0.587
same,z-score,[4],-2.78 (inactive)
same,composite z-score,[5],0.922
same,composite z-score,[6],1.3
same,composite z-score,[7],0.224
same,composite z-score,[8],1.11
same,composite z-score,[9],0.0288
same,composite z-score,[10],1.34
Cc1ccc(S[C@]2(C(=O)NCC(F)(F)F)CC(=O)N(Cc3cc(C(F)(F)F)cc(C(F)(F)F)c3)[C@@H]2c2ccc(CO)cc2I)cc1,composite z-score,[1],1.4
same,composite z-score,[2],-0.647
same,composite z-score,[3],1.02
same,z-score,[4],-0.719 (inactive)
same,composite z-score,[5],-1.03
same,composite z-score,[6],-0.466
same,composite z-score,[7],-0.552
same,composite z-score,[8],0.0535
same,composite z-score,[9],-1.26
same,composite z-score,[10],0.948
C=CCNC(=O)[C@@H]1[C@H]2C(=O)O[C@H](c3ccccc3)[C@H](c3ccccc3)N2[C@H](c2ccccc2OCCO)[C@@]12C(=O)Nc1ccc(C#CCCO)cc12,composite z-score,[1],0.124
same,composite z-score,[2],-0.332
same,composite z-score,[3],0.178
same,z-score,[4],-1.06 (inactive)
same,composite z-score,[5],0.95
same,composite z-score,[6],0.773
same,composite z-score,[7],0.954
same,composite z-score,[8],1.04
same,composite z-score,[9],1.49
same,composite z-score,[10],0.65
CCOC(=O)C1=CC[C@@H](c2ccccc2)N(S(=O)(=O)c2ccc(C)cc2)[C@H]1c1ccccc1,composite z-score,[1],0.264
same,composite z-score,[2],0.769
same,composite z-score,[3],0.54
same,z-score,[4],-0.387 (inactive)
same,composite z-score,[5],0.356
same,composite z-score,[6],0.738
same,composite z-score,[7],-0.404
same,composite z-score,[8],0.397
same,composite z-score,[9],-0.187
same,composite z-score,[10],0.903
